Source: PubChem (Johns Hopkins Ion Channel Center)
Most compounds without a hit are left out; they make up all but 1.6% or so of the library.
KCNQ2 inh – blocks the rat KCNQ2 potassium channel; B-score at 10 µM; hit rate 1.1% among 310,000; CHO-K1 KCNQ2, FluxOR thallium flux, 20 min; stronger effect = lower value; AID 2156;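 active means fluorescence ratio B-score at most minus 3 library SDs, with starting brightness B-score within 2 library SDs, cut at about -5.5 in these data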
KCNQ2 pot – potentiators of rat KCNQ2 potassium channel | CHO-K1 KCNQ2, FluxOR thallium flux fluorescence; stronger effect = higher value | B-score at 10 µM | hit rate 0.54% among 310,000;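 active means fluorescence ratio B-score at least 3 SD of library B-scores, with initial fluorescence B-score within 3 of them, cut at about 5.3 in these data; same plate scores as AID 2156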;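 further: B-score of peak minus minimum over baseline fluorescence ratio after K+ and Tl+ stimulus; positive B-score means potentiation of KCNQ2 with more thallium influx and brighter signal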
Kir21 confirm – confirmation of mouse Kir2.1 potassium channel inhibitors; shares compounds with KCNQ2 pot; Kir2.1-expressing cells, FluxOR thallium flux fluorescence; stronger effect = lower value; Tl flux remaining, % of negative control (stronger effect = lower value), % at 10 µM; AID 2032; hit rate 41% among 2,300;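 active means Primary-screen hit whose thallium flux fell at least 3 control SD below untreated wells in both duplicates, with normal baseline fluorescence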;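 further: 0% = blank wells without stimulus and 100% = stimulated no-compound controls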
HEK293 ctr – parental HEK293 activity in Kir2.1 inhibitor counter-screen. FluxOR signal as % of negative control (100 = no effect), % at 10 µM. AID 2105. parental HEK293 cells, FluxOR thallium flux fluorescence; 0% = unstimulated blank wells. hit rate 19% among 2,300. shares compounds with KCNQ2 pot;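 active means dye signal at least 3 control SD above or below untreated wells in both duplicates, raw fluorescence within 3, either direction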;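 further: percent is based on the flux ratio of peak minus minimum fluorescence over baseline F0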
CHO-K1 Tl ctr – alters thallium flux in parental CHO-K1 cells, KCNQ2 counter-screen; activity increase over 3SD of controls, % at 10 µM; FluxOR thallium flux fluorescence; zero = vehicle mean+3SD, 100% = vehicle-minus-blank window; hit rate 43% among 1,200; shares compounds with KCNQ2 pot;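 active means signal rise of at least 3 SD above the untreated control mean, in both duplicate wells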;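 further: counter screen of KCNQ2 potentiator hits so any rise reflects channel-independent effects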
KCNQ1 sel pot – tests whether KCNQ2 potentiators also act on human KCNQ1 | CHO KCNQ1 stable, FluxOR thallium flux fluorescence; beyond 3SD, as % of vehicle-control signal | hit rate 28% among 1,200 | shares compounds with KCNQ2 pot | AID 2283 | activation over 3SD threshold, % at 10 µM;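 active means fluorescence ratio rise of at least 3 SD of vehicle wells above their mean, in both replicate wells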;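 further: 0% = vehicle mean plus 3 SD and 100% = vehicle minus unstimulated blank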
KCNQ2 pot conf – confirmation of rat KCNQ2 potassium channel potentiators; shares compounds with KCNQ2 pot; potentiation, less the hit threshold, % at 10 µM; CHO-KCNQ2 cells, FluxOR thallium flux fluorescence; hit rate 68% among 1,200; AID 2287;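 active means fluorescence ratio rising 3 SD or more over the vehicle control mean in both replicates, plus primary screen hit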;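 further: peak minus minimum thallium fluorescence divided by baseline after K/Tl stimulus; 0% = vehicle mean plus 3 SD and 100% = vehicle minus unstimulated blank difference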
Kir2-1 sel – selectivity of KCNQ2 potentiators: effect on mouse Kir2.1; shares compounds with KCNQ2 pot; HEK293 Kir2.1, FluxOR thallium flux fluorescence; activity over 3SD threshold, % at 10 µM; hit rate 2% among 1,200;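 active means fluorescence ratio rise of at least 3 SD above the vehicle-control mean, seen in both replicates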;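 further: 0% = vehicle mean plus 3 SD and 100% = vehicle minus no-stimulus blank window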
KCNQ2 W236L pot – potentiates the retigabine-insensitive rat KCNQ2 W236L mutant channel. shares compounds with KCNQ2 pot. CHO KCNQ2-W236L, automated patch clamp current. current increase over 3SD of negative controls (%), stronger effect = higher value, % at 25 µM. hit rate 10% among 940;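 active means current increase at least 3 SD of the untreated controls above them in both duplicate recordings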
Target sequence (O88943 whole entry W236L, looked up): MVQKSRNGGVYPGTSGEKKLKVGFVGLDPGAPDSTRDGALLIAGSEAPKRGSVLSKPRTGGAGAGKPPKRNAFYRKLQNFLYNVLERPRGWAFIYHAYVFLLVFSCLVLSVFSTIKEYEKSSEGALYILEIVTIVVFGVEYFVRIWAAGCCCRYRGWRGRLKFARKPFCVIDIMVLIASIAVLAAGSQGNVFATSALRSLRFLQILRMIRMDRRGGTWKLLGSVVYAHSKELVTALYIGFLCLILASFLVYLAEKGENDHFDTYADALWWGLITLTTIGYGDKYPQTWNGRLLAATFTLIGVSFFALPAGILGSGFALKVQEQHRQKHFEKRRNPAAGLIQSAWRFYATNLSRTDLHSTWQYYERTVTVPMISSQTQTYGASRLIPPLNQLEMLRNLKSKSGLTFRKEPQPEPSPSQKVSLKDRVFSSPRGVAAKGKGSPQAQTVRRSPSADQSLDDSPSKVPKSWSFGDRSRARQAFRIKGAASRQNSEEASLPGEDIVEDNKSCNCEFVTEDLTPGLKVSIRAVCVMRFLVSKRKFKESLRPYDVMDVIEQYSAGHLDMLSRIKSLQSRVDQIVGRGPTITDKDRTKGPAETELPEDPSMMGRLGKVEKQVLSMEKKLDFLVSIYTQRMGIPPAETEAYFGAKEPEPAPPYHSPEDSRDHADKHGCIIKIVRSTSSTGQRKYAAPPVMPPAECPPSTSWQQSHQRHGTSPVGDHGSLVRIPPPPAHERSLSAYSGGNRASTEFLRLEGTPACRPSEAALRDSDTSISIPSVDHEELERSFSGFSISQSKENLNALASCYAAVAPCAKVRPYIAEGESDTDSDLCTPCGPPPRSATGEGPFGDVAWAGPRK
Numbers without * were called inactive; i = inactive; · = no result shown.

SMILES	KCNQ2 inh	KCNQ2 pot	Kir21 confirm	HEK293 ctr	others
CCC(NC(=S)NCc1ccc(F)cc1)c1ccc(C(C)C)cc1 (configuration not stated)	i	7.2*	i	i	CHO-K1 Tl ctr=78*;KCNQ1 sel pot=-13;KCNQ2 pot conf=21*;Kir2-1 sel=-29;KCNQ2 W236L pot=i
COc1ccc(NC(=S)NNc2ccc(C(=O)O)cc2)cc1	i	·	·	·
COc1ccc(CCN(C)C(=O)c2cc(-c3ccccc3)nc3ccccc23)cc1OC	i	·	·	·
COc1ccc(C(CCNCc2ccc(N(C)C)cc2)c2ccccc2OC)cc1 (configuration not stated)	i	·	·	·
C=CCN(CC=C)C(=S)NC(=O)c1ccc(OC)cc1	i	3	·	·
Nc1nnc(Sc2ncccc2[N+](=O)[O-])s1	i	1.5	·	·
Cc1nn2c(NCCN(C)C)c3c(nc2c1-c1ccccc1)CCCC3	i	6.1*	·	·	CHO-K1 Tl ctr=-24;KCNQ1 sel pot=-13;KCNQ2 pot conf=-33;Kir2-1 sel=-64
CCOc1cc(N2CCOCC2)c(OCC)cc1NC(=O)Cc1cccc2ccccc12	i	8.2*	i	i	CHO-K1 Tl ctr=2.4*;KCNQ1 sel pot=26*;KCNQ2 pot conf=9.3*;Kir2-1 sel=-41;KCNQ2 W236L pot=i
CCC(CC)COC(=O)C(C#N)c1nc2ccccc2nc1N1CCN(CC)CC1 (configuration not stated)	i	·	·	·
CCC(=O)N1CCc2nc(-c3ccccc3)sc2C1	i	·	·	·
Cc1ccc(S(=O)(=O)Nc2cccc3ncccc23)cc1	i	·	·	·
O=C(COc1c(Br)cc(Br)cc1Br)N/N=C/c1ccco1	i	6.3*	i	i	CHO-K1 Tl ctr=-3;KCNQ1 sel pot=-8;KCNQ2 pot conf=-4;Kir2-1 sel=-20
COc1ccc(S(=O)(=O)NCc2csc(-c3cccnc3)n2)cc1	i	0.52	·	·
O=C(Nc1ccc(Br)c(C(F)(F)F)c1)c1ccc(C(F)(F)F)cc1	i	·	·	·
Cc1cccc(C(=O)Nc2ccc(C(=O)/C=C/c3cccnc3)cc2)c1	i	·	·	·
COc1ccc(OC)c(NC(=O)Nc2c(O)ccc3ccccc23)c1	i	7.8*	·	·	CHO-K1 Tl ctr=-21;KCNQ1 sel pot=-40;KCNQ2 pot conf=-11;Kir2-1 sel=-72
COC(=O)COc1c(Cl)cc(Cl)c2ccc(C)nc12	i	·	·	·
CCCCCCCCCCOC(=O)Cn1c(COc2cccc(C)c2)[n+](C)c2ccccc21	i	0.86	i	i
CCN(CC)C(=S)NC(=O)c1ccc(OC)c(Br)c1	i	2.2	·	·
Cc1ccc(S(=O)(=O)N2CCOC2CNC(=O)C(=O)NCCN2CCOCC2)cc1 (configuration not stated)	i	·	·	·
Cc1cc(C)c(C(=O)C2OC(=O)C(C)(C)C(=O)C2(C)C)c(C)c1 (configuration not stated)	i	10*	i	i	CHO-K1 Tl ctr=6.5*;KCNQ1 sel pot=-16;KCNQ2 pot conf=2.7*;Kir2-1 sel=-40;KCNQ2 W236L pot=i
CCCCc1ccc(NC(=O)CSC2=NN3CCCC(=O)N=C3S2)cc1	i	0.07	·	·
CCOc1ccc(N=Nc2ccc(O)c3ncccc23)cc1	i	23*	i	i	CHO-K1 Tl ctr=13*;KCNQ1 sel pot=12*;KCNQ2 pot conf=-20;Kir2-1 sel=-21
CN1CCC(OC(=O)c2ccc(Br)cc2)CC1	i	0.43	·	·
CC(C)CC(=O)Nc1ccc(Nc2ccccc2)cc1	i	1.6	·	·
SMILES	KCNQ2 inh	KCNQ2 pot	Kir21 confirm	HEK293 ctr	others
S=c1[nH]nc(COc2ccccc2)n1/N=C/c1ccc(Cl)c(Cl)c1	i	·	·	·
CCOc1cc(CNCCO)cc(Br)c1OCc1ccc(Cl)cc1Cl	-13*	-13	21%*	i
COc1ccccc1CCNCc1ccc(OC)c(OCc2ccccc2)c1	i	·	i	i
CCOc1cc(/C=C2\C(=O)ON=C2c2ccccc2)cc(Br)c1O	i	2	i	46%*
COCC(=O)Oc1c(Sc2ccccc2[N+](=O)[O-])c(C)nn1C(C)(C)C	i	·	·	·
CC(C)=CCc1cc([C@@H]2COc3c(ccc4c3C=CC(C)(C)O4)C2)c(O)cc1O	i	6*	i	i	CHO-K1 Tl ctr=-7;KCNQ1 sel pot=-2;KCNQ2 pot conf=-25;Kir2-1 sel=-28
C=CCN(CC=C)C(=S)NC(=O)c1ccc(OC)c(Br)c1	i	7.2*	i	336%*	CHO-K1 Tl ctr=1.9*;KCNQ1 sel pot=20*;KCNQ2 pot conf=20*;Kir2-1 sel=-25;KCNQ2 W236L pot=i
Cc1ccc(-n2cccc2C(=O)NS(=O)(=O)c2ccc(C)cc2)cc1	i	0.75	·	·
COc1ccc(CCNc2ncnc3[nH]ncc23)cc1OC	i	·	·	·
CCCCCOc1ccc(Br)cc1CSC(=N)N	i	·	i	i
N#Cc1ccccc1S(=O)(=O)c1ccccc1C(=O)Nc1ccccc1	i	0.05	·	·
CCCCCCOc1ccc(/C(C)=N/NC2=NCCN2)cc1[N+](=O)[O-]	i	0.72	·	·
Cc1noc(C)c1S(=O)(=O)Nc1ccc(C#N)cc1	i	0.4	·	·
Cc1ccc(CNC(=O)c2ccc(Cn3nc(C)c(Cl)c3C)o2)cc1	i	·	48%*	i
COCCn1c(SCC(=O)Nc2ccccc2OC)nc2ccccc21	i	·	·	·
O=C(Cn1cnnn1)NCc1ccccc1	i	·	·	·
Cc1cc(Cl)c(S(=O)(=O)N2CCSCC2)cc1OCC(=O)NC1CCCCC1	i	32*	i	126%*	CHO-K1 Tl ctr=6.8*;KCNQ1 sel pot=-17;KCNQ2 pot conf=122*;Kir2-1 sel=-26;KCNQ2 W236L pot=i
N#Cc1ccsc1NC(=O)C1CC(=O)N(Cc2ccccc2)C1 (configuration not stated)	i	1.9	·	·
COCCCNC(=O)c1ccc2c(c1)OCO2	i	·	·	·
N#C/C(=C\c1cc(Cl)ccc1O)C(=O)NC1CCCCC1	i	·	·	·
CN(C)c1ccc(N/C=C/C(=O)C(C)(C)C)cc1	i	·	·	·
